# An excerpt weighted towards active compounds, which were near 19% of everything screened.
# DT40 TDP1 CPT: growth inhibition of DT40 Tdp1-/-;hTDP1 cells with camptothecin (screen for TDP1 inhibitors); chicken DT40 Tdp1-/-;hTDP1 cells + 20 nM CPT, ATP luminescence, 48 h; 12% of 420,000 active; AID 686979; Potency, µM (highest dose often 46.2 µM), for inactives: at the top dose activity change, negative = growth inhibition, most hits filed as inhibitors; also: potency is read from the fitted curve at half-maximal effect; nearly all actives have a fitted effect of over 55% in size
#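 Cell growth measured by CellTiter-Glo luminescence after a minimum 48 h, 37 C compound exposure with 20 nM CPT in Tdp1-knockout DT40 cells stably expressing hTDP1, seeded 400/well; qHTS titration format.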
# TDP1 cell noCPT: qHTS for Inhibitors of human tyrosyl-DNA phosphodiesterase 1 (TDP1): qHTS in cells in absence of CPT | DT40 Tdp1-/- hTDP1 cells, no CPT, ATP luminescence, 48 h | Potency, µM (titrated, usually from 46.2 µM), for the others: at the highest dose activity change, negative = growth inhibition, most hits filed as inhibitors | 15% of 420,000 active | AID 686978, 2013; also: potency is read from the fitted curve at half-maximal effect; nearly all actives have a fitted effect of over 55% in size
#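 Readout: luminescence from CellTiter-Glo after 30 min in the dark at RT. Cells: DT40 Tdp1-/- with stable hTDP1, 400/well. Exposure: compounds alone, ≥48 hr, 37 °C.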
# HT1080 IDH1KD tx: HT-1080 IDH1 knockdown cell toxicity (counter line). HT-1080 IDH1 knockdown viability, ATP luminescence, 48 h. Potency, µM (highest dose often 46.1 µM), inactives show at the highest dose activity, negative = toxicity, most hits filed as cytotoxic. 2% of 360,000 active;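 also: potency is read from the fitted curve at half-maximal effect; 0% = DMSO wells and -100% = cell-free medium wells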
#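 Viability of IDH1-knockdown HT-1080 fibrosarcoma cells was assessed by CellTiter-Glo after 48 h at 37 °C with titrated compound; concentration-effect curves were classified by fit quality and response size.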
# HT1080NT lethal: kills 2HG-producing HT-1080-NT fibrosarcoma cells; Potency, µM (doses to about 46.1 µM), without a hit: top-dose activity, negative = less viability, actives largely listed as cytotoxic; 1.6% of 360,000 active; HT-1080-NT fibrosarcoma viability, CellTiter-Glo ATP luminescence, 48 h;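 also: NT is the 2HG producing partner of a matched IDH1 knockdown line; potency is read from the fitted curve at half-maximal effect; 0% = DMSO-treated cells and -100% = media-only wells without cells; nearly all actives have a fitted effect of over 55% in size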
#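 Compounds were tested in concentration-response format on HT-1080-NT cells for 48 hours at 37 degrees C. Cell viability came from CellTiter-Glo luminescence; curves were classified by r2, response magnitude and activity.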
# IL-1B inflam inh: inhibitors of inflammasome signaling (IL-1 beta secretion); THP-1 LPS/ATP IL-1B secretion, AlphaLISA, 16 h; stronger effect = lower value; 4.7% of 360,000 active; activity change, % at 57.5 µM; in the data active = activity change below about -50%; inconclusive = mostly about -30% to -49%
#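 Secreted IL-1B measured by AlphaLISA bead assay after 16 h compound exposure of THP-1 cells; compounds (final up to 57.5 uM) added 1 h before LPS (250 ng/mL) and ATP (1.25 mM) stimulation; lower signal means less secretion.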
# Active calls of the source: *; ? = inconclusive; . = no result shown. Unless noted, calls follow the shape of the dose curve; as a rule, active = well fitted curve in the direction sought with a large enough effect; inconclusive = small, poorly fitted or top-dose-only effect, or another doubt; inactive = no such curve, though single readings can be large; an effect the other way counts as inactive or inconclusive. Unless noted, % is scaled to controls: 0 for no effect and ±100 for the full control effect.
SMILES,DT40 TDP1 CPT,TDP1 cell noCPT,HT1080 IDH1KD tx,HT1080NT lethal,IL-1B inflam inh
CN(C)C(=O)COc1ccccc1C(=O)OCC(=O)Nc1ccc(Oc2ccc(Br)cc2)cc1,?,11.2µM*,.,.,.
CSCC(C)N1CCC(CO)(CCc2ccccc2)CC1 (configuration not stated),-21.9%,-21.2%,-4.1%,-4.4%,-17.9
O=C(Nc1nc2ccccc2s1)C1=NN(c2ccccc2)C(=O)CC1,?,-20.8%,-2.8%,-13.3%,67.3
COc1ccc([N+](=O)[O-])cc1NC(=O)C(C)OC(=O)C1CCC1 (configuration not stated),4.7%,4.9%,-5.1%,-1.2%,6.2
CSc1ccc(CN2CCC2(C)C(=O)NCc2cccc(C(F)(F)F)c2)cc1 (configuration not stated),?,?,?,?,-18.4
O=C(NCC1CCN(Cc2ccc(F)cc2)CC1)c1cc2ccc3cccnc3c2[nH]1,16.4µM*,20.6µM*,.,.,.
CCN(CC)c1ccc(NC(=O)CCNS(=O)(=O)c2ccc3c(c2)CCC(=O)N3)c(C)c1,?,16.4µM*,-3.9%,1.8%,30.0
Cc1ccc(C(=O)NNc2cc(=O)n(C)c(=O)n2C)cc1C,1.8%,-4.9%,1.3%,6.3%,4.1
COc1ccc(CN2CCCC(CO)(Cc3ccc(F)cc3F)C2)cc1 (configuration not stated),?,?,?,?,-83.5*
COc1cc(C(=O)OCC#N)ccc1OCc1c(C)noc1C,?,23.1µM*,25.9µM*,?,81.4
COc1ccc(S(=O)(=O)N2CCCc3ccccc32)cc1[N+](=O)[O-],-23.1%,-9.7%,8.2µM*,8.2µM*,38.5
CC(C)(C)c1ccc(CN2N=Nc3ccccc3S2(=O)=O)cc1,5.8µM*,7.31µM*,?,?,-21.9
Cc1ccc(NC(=O)/C=C/c2cccs2)c([N+](=O)[O-])c1,13µM*,23.1µM*,-22.0%,?,-17.1
C[C@H](O)[C@@H](C(=O)N1CCN(C(=O)OC(C)(C)C)CC1)n1cc(CCCCNC(=O)OC(C)(C)C)nn1,-23.4%,?,2.2%,5.5%,0.5
CCOc1cc(-c2nc(-c3ccc(C)nc3OC)no2)cc(OCC)c1OCC,?,?,11.0%,0.9%,0.0
COc1ccc(-n2c(-c3ccccc3)nnc2-c2ccc(Cl)cc2)cc1,-11.9%,?,-5.1%,-1.1%,0.0
CCOc1ccc(/C=N/NC(=S)Nc2c(C)cccc2C)cc1,20.6µM*,20.6µM*,-29.9%,-24.2%,-24.1
CCCC(=O)Nc1sc(C)c(C)c1C(=O)Nc1cccc(C)c1,-12.8%,-6.8%,-3.4%,6.8%,-59.5*
Cc1cccc(S(=O)(=O)N2C[C@@H](O)COC[C@@H]3O[C@H](CC(=O)NCCCN4CCOCC4)CC[C@H]32)c1,4.2%,2.3%,28.5%,16.4%,13.6
C=C(C)Cn1c(N(CCO)Cc2ccccc2)nc2c1c(=O)[nH]c(=O)n2C,-27.3%,-17.4%,11.4%,-0.9%,-0.2
COc1ccc(CNC(=O)CCC(=O)N2CC3CCCN3c3ccccc32)c(OC)c1 (configuration not stated),18.4µM*,20.6µM*,.,.,.
CCCCNCCOCCOc1ccccc1-c1ccccc1,23.1µM*,29.1µM*,-18.0%,-21.9%,?
Cc1cc(C)c(NC(=O)CSc2nc3[nH]ncc3c(=O)[nH]2)c(C)c1,-1.1%,-13.5%,7.2%,-1.3%,-6.2
O=C(O)CCc1ccc(S(=O)(=O)Nc2ccccc2N2CCCCC2)cc1,?,?,1.9%,0.8%,33.5
COCCN(C(=O)c1ccc(N2CCCC2=O)cc1)c1c(N)n(Cc2ccccc2)c(=O)[nH]c1=O,-4.6%,29.2%,-7.5%,-4.6%,-19.4
SMILES,DT40 TDP1 CPT,TDP1 cell noCPT,HT1080 IDH1KD tx,HT1080NT lethal,IL-1B inflam inh
Cc1c(O)nc(SC2CC(=O)N(c3cc(Cl)cc(Cl)c3)C2=O)[nH]c1=O (configuration not stated),12.1%,-5.7%,17.6%,20.2%,11.2
CCCCOc1ccc(C(O)C(CN2CCCCC2)c2ccccc2)cc1 (configuration not stated),23.1µM*,23.1µM*,-12.6%,-13.6%,?
C[C@H](CO)N1C[C@H](C)[C@@H](CN(C)Cc2ccc(-c3ccccc3)cc2)Oc2c(NS(=O)(=O)c3ccccc3)cccc2C1=O,20.6µM*,18.4µM*,-9.2%,-11.6%,?
CC(C)(C)[C@H]1COC(=O)[C@H](NC(=O)OCC2c3ccccc3-c3ccccc32)C/C=C\C[C@@H](CC(=O)N[C@@H](CO)Cc2ccccc2)C(=O)N1,7.31µM*,?,0.5%,?,20.9
N#Cc1ccc(CN2CCN(C(=O)CCNS(=O)(=O)c3ccc(F)c(Cl)c3)CC2)cc1,?,18.4µM*,-4.2%,-10.2%,-5.6
Cc1ccc(S(=O)(=O)NC(C(=O)N2CCOCCOCCOCC2)C(C)C)cc1 (configuration not stated),10.6%,-12.1%,11.6%,17.0%,16.9
CCN(CC)C(=O)c1ccc(C(=O)c2c(C)cc(C)cc2C)cc1,18.4µM*,20.6µM*,-12.1%,-7.3%,-9.2
C=CC[n+]1c(-c2ccc(OCC)cc2)csc1NNC(=O)Nc1ccccc1,7.31µM*,5.8µM*,?,?,-22.2
CC1CCc2cc(F)cc3c(O)c(C(=O)NCCN(C)C)c(=O)n1c23 (configuration not stated),20.6µM*,18.4µM*,5.5%,?,?
COc1cccc(Nc2nc3cc(Cl)c(Cl)cc3nc2-n2nc(C)cc2C)c1,-14.8%,-0.6%,.,.,.
CCOc1ccccc1NC(=O)c1ccccc1-c1nc(-c2ccccc2OC)no1,16.4µM*,9.2µM*,-15.1%,-13.3%,-3.7
CC1(C(=O)OCC(=O)NCCNC(=O)COC(=O)C2(C)CC2(Cl)Cl)CC1(Cl)Cl (configuration not stated),?,16.4µM*,-6.5%,-2.0%,4.2
Cc1noc(/C=C/c2ccco2)c1S(=O)(=O)N1CCC(C(=O)N2c3ccccc3CC2C)CC1 (configuration not stated),14.6µM*,18.4µM*,-6.6%,-1.4%,?
Nc1nc2c(ncn2[C@@H]2O[C@H](CNCc3ccc4ncccc4c3)[C@@H](O)[C@H]2O)c(=O)[nH]1,5.7%,-3.4%,9.2%,1.4%,5.5
CCN(CC)C(=O)[C@H]1C[C@H](CC(=O)NCc2ccc(OC)c(OC)c2)C(=O)N2CCc3c([nH]c4ccc(Cl)cc34)[C@]12C,?,23.1µM*,?,?,15.8
COc1cccc(NC(=O)CCN2C(=O)C3CC=CCC3C2=O)c1 (configuration not stated),-7.3%,15.5%,-16.6%,1.2%,-3.7
CC(C)(C)NC(=O)C[C@H]1C[C@H](C(=O)N2CCOCC2)[C@@]2(C)c3[nH]c4ccc(Cl)cc4c3CCN2C1=O,-10.1%,-27.7%,1.2%,0.3%,-5.1
Cc1cc(C)c(C(=O)/C=C/c2ccc(C(C)C)cc2)c(=O)[nH]1,23.1µM*,16.4µM*,16.4µM*,-20.8%,-117.0*
CCc1nnc(NC(=O)CSc2nnc(-c3ccc(O)cc3)n2C)s1,23.6%,-6.8%,12.8%,24.2%,39.2
CCOc1ccccc1N1CCN(C(=O)CNC(=O)c2sc3ccccc3c2Cl)CC1,?,23.1µM*,0.1%,-2.6%,-20.8
Cn1nccc1C(=O)NC1CCCc2c1cnn2-c1cc(F)cc(F)c1 (configuration not stated),14.6µM*,?,-3.8%,-1.1%,0.0
COc1cc2c3nnc(-c4ccc(F)cc4)c-3cn(Cc3cccc(F)c3)c2cc1OC,2.31µM*,2.59µM*,-28.0%,?,-2.7

# High-throughput results: PubChem BioAssay, National Center for Advancing Translational Sciences (NCATS)
